Screens deposited in PubChem by National Center for Advancing Translational Sciences (NCATS).
In the library only some 21% were active in any assay of this set; here they are far more common.
Pf growth 48h: Primary qHTS for delayed death inhibitors of the malarial parasite plastid, 48 hour incubation. Potency, µM (highest dose often 28.7 µM), usual class: inhibitors. hit rate 5.9% among 310,000. AID 504832, 2011. P. falciparum luciferase growth in erythrocytes, 48 h
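First compound was added to culture medium, then infected red cells at 0.1% parasitemia and 2% hematocrit (final). After incubation at 37 C under 5% CO2, luciferase detection reagent was dispensed and light output recorded.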
CHX counter: Cycloheximide Counterscreen for Small Molecule Inhibitors of Shiga Toxin; AID 2314, 2010; hit rate 12% among 300,000; max response, %; cell reporter, cycloheximide protein synthesis inhibition counterscreen; in the data active means max response mostly above about 13%, no sharp cut-off; inactive means mostly below about 14%; further: read at 38.3 µM for the half of the compounds with a filed dose
Pf growth 96h: Primary qHTS for delayed death inhibitors of the malarial parasite plastid, 96 hour incubation; Potency, µM (doses to about 28.7 µM), usual class: inhibitors; hit rate 6.9% among 320,000; P. falciparum luciferase reporter growth, 96 h
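Compounds incubated with erythrocytes infected by luciferase-expressing P. falciparum (2% hematocrit, 0.05% parasitemia final) for 96 hours, 37 C in 5% CO2. Growth inhibition scored as decreased luciferase luminescence.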
HCV inhibitor: qHTS Assay for Inhibitors of Hepatitis C Virus (HCV); Huh7.5.1 HCVcc-Cre infection, luciferase reporter, 44 h; Potency, µM (top dose mostly 41.8 µM), usual class: inhibitors; AID 651820, 2012; hit rate 3.4% among 340,000
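After 44 h co-culture of compound, cells and HCVcc-Cre (~0.5 moi), substrate is added for 15 min at room temperature and luciferase measured over 15 sec. Cells were seeded at 1,000/well and pre-cultured 4 h.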
AMA1-RON2 inh: qHTS for Inhibitors of AMA1-RON; Towards Development of Antimalarial Drug Lead: Primary Screen. AlphaScreen AMA1-biotinylated RON2 peptide binding. Potency, µM (doses to about 58.2 µM), usual class: inhibitors. hit rate 0.2% among 360,000; further: nearly all actives have a fitted effect of over 45% in size
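AMA1 (3D7) with his tag at 25 nM final met compounds first, then biotinylated RON2 peptide at 25 nM; detection used donor plus acceptor beads, 10 µg/mL apiece, read by AlphaScreen after 30 min at room temperature.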
Shiga inhibitor: A qHTS for Small Molecule Inhibitors of Shiga Toxin | inhibition, % at 38.7 µM | AID 2315, 2010 | Vero cells, Shiga toxin protein synthesis inhibition reporter | hit rate 9.2% among 290,000; in the data active means inhibition mostly above about 28%, no sharp cut-off; inactive means mostly below about 43%
Each line names hits and unclear results; the compound was inactive in the other large screens. Unless noted, the call rests on the fitted dose curve; in most records, active means well fitted curve in the direction sought with a large enough effect; inconclusive means small, poorly fitted or top-dose-only effect, or another doubt; inactive means no such curve, though single readings can be large; an effect the other way counts as inactive or inconclusive.

CC(=O)Nc1cccc(N)c1	none (no result: CHX counter, Shiga inhibitor)
CC(NC(=O)[C@H](Cc1c[nH]c2ccccc12)NC(=O)[C@@H]1Cc2ccccc2CN1)c1ccccc1 (stereo partly drawn)	Pf growth 48h inconclusive, Pf growth 96h inconclusive, HCV inhibitor inconclusive
O=C(Nc1ccc2c(c1)COC2=O)c1ccc(Cl)c(Cl)c1	CHX counter 34, Shiga inhibitor 71
CN(C)CCNC(=O)COc1ccc(C23CC4CC(CC(C4)C2)C3)cc1	HCV inhibitor 11.2µM
Cc1cc(/C=C(/C#N)c2cccc(Cl)c2)c(C)n1C	CHX counter 19, Pf growth 96h inconclusive
CCCOc1nc(N)c(C#N)c(-c2ccccc2F)c1C#N	HCV inhibitor 35µM
O=[N+]([O-])c1ccc(N2CCCCC2)cc1NCCOc1ccccc1	Pf growth 96h 13µM, AMA1-RON2 inh inconclusive
Nc1cc(=O)[nH]c(SCC(=O)Nc2cccc(S(=O)(=O)N3CCCCC3)c2)n1	none (no result: Pf growth 48h, CHX counter, Pf growth 96h, Shiga inhibitor)
CCCCn1nnc(NC(=O)c2ccc(-c3ccccc3)cc2)n1	Pf growth 48h inconclusive, CHX counter 40.6, HCV inhibitor inconclusive, Shiga inhibitor active
COc1ccc(-n2c(SCC(=O)N/N=C(\C)c3cccnc3)nc3ccccc3c2=O)cc1	Pf growth 96h inconclusive
CCCCSc1nc2ccc(Nc3nc(N4CCOCC4)nc(N4CCOCC4)n3)cc2s1	Pf growth 48h inconclusive, Pf growth 96h inconclusive, HCV inhibitor inconclusive
O=C(COC(=O)c1ccc(OC(F)F)cc1)NCCC1=CCCCC1	none (no result: CHX counter, Shiga inhibitor)
CCOc1ccc(Nc2ccc(S(=O)(=O)N3CCN(C)CC3)cc2[N+](=O)[O-])cc1OCC	Pf growth 48h 11.7µM, Pf growth 96h inconclusive, HCV inhibitor inconclusive, AMA1-RON2 inh inconclusive (no result: CHX counter, Shiga inhibitor)
CCOC(=O)c1cn[nH]c1NC(=S)Nc1ccc(Cl)cc1	CHX counter 58, HCV inhibitor inconclusive, Shiga inhibitor 58
COc1ccc(C(=O)c2oc3ccccc3c2NC(C)=O)cc1	Pf growth 96h inconclusive, HCV inhibitor 6.31µM
CCOc1ccccc1NC(=O)C1CCN(c2ccc(S(=O)(=O)N3CCCC3)cc2)CC1	Pf growth 48h 4.7µM, HCV inhibitor inconclusive
O=C(C1=NN[C@@H]2C(=O)N(c3cccc(C(F)(F)F)c3)C(=O)[C@H]12)c1cnccn1	none
CC(C)(CO)CNC1CCCN(C2Cc3ccccc3C2)C1 (stereo not drawn)	none
Cc1cc2nc(N=C(N)N)nc(C)c2cc1C	Pf growth 48h inconclusive, HCV inhibitor inconclusive
Cc1ccc2cc(CN(Cc3nnnn3C3CCCCC3)CC3CCCO3)c(=O)[nH]c2c1 (stereo not drawn)	Pf growth 48h inconclusive
Cc1ccccc1/C=C1\Oc2ccccc2C1=O	none (no result: Pf growth 48h, CHX counter, Pf growth 96h, Shiga inhibitor)
COc1cc(-c2c(C#N)c(N)nc(SCc3ccncc3)c2C#N)cc(OC)c1OC	Pf growth 48h 13µM, Pf growth 96h inconclusive
CCCCn1c(N)c(N(CCOC)C(=O)COC(=O)CSc2cc(C)c3ccccc3n2)c(=O)[nH]c1=O	HCV inhibitor inconclusive (no result: CHX counter, Shiga inhibitor)
CCC(=O)Nc1cc2nn(-c3ccc(C)cc3)nc2cc1C	CHX counter 44, Pf growth 96h inconclusive, Shiga inhibitor 109
N#Cc1ccc(OCc2ccc(C(=O)O)o2)cc1	none
Cc1cc(/C=C(\C#N)C(=O)NCc2cccs2)c(C)n1-c1ccc([N+](=O)[O-])cc1	Pf growth 48h 2.3µM, Pf growth 96h inconclusive, HCV inhibitor inconclusive
Cc1ccn(CCC(=O)Nc2ccc3c(c2)OCO3)n1	CHX counter 24, Shiga inhibitor 73
CCCNC(=S)Nc1ccc(Br)cc1	none
CCCCOC(=O)c1ccc(NC(=O)c2cc(Cl)ccc2OC)cc1	Pf growth 48h inconclusive, Pf growth 96h inconclusive
O=C(N/N=C/c1cccnc1)c1ccccc1OCc1ccc(Br)cc1	Pf growth 48h 9.3µM, HCV inhibitor inconclusive
CCC(=O)Nc1nn(C)c2nc3c(C)cccc3cc12	Pf growth 48h inconclusive, HCV inhibitor 10µM
O=C(CN1CCN(C(c2ccccc2)c2ccccc2)CC1)N1CCN(c2ccccc2)CC1	Pf growth 48h 12µM, Pf growth 96h inconclusive, HCV inhibitor inconclusive
COc1ccc(CCNC(=O)c2noc(C)c2[N+](=O)[O-])cc1OC	none
